Screens: PubChem, several laboratories
FAK blocker: inhibitors of human focal adhesion kinase. Q05397. biochemical FAK kinase activity assay. inhibition, %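 (tested at 7 µM)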. 0.84% of 97,000 active. AID 727; in the data active = inhibition above about 19%;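 also: 0% = DMSO and 100% = reference compound high control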
Mac1 fbg inh: CD11b/CD18-fibrinogen binding inhibition; P05107+P11215; K562 CD11b/CD18 adhesion to fibrinogen, ATPlite luminescence; Mn2+ added to activate the integrin; inhibition, % at 10 µM; 0.54% of 93,000 active; AID 1497;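 active = primary inhibition of 50% or more at 10 µM, then 40% or more on retest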
PTK2B oligo ant: blocks oligomerization of human Pyk2 in cells | Q14289 | Q293 cells, Pyk2 FERM NanoBiT luminescence; hits give low values | 0.83% of 99,000 active | z-score (the deposit names both 25 µM and 10 µM);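 active = Z-score of -3 or lower, scaled per plate to the spread of control and sample wells; inactive = z-score above -3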;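 also: negative z-score means lost luminescence so less FERM oligomerization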
CD11b adhes enh: enhancers of human CD11b/CD18 binding to fibrinogen; P05107+P11215; K562 CD11b/CD18 adhesion to fibrinogen, ATPlite luminescence; activation, % at 10 µM; 0.07% of 93,000 active; AID 1499;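 active = 10 µM primary screen giving 50% or more activity, confirmed by 40% or more on retest at that dose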
Active calls of the source: *. This is a sample that favours compounds with a hit; in the whole collection about 1.8% have one here.

Results for O=C(COC(=O)CCc1ccccc1)Nc1ncc(Cl)cc1Cl ?
FAK blocker: 2; Mac1 fbg inh: 4; PTK2B oligo ant: 0.61; CD11b adhes enh: -1

Results for CCOC(=O)C1=NN(C(C)=O)C2(CC(=O)N(c3cccc(C)c3)C2=O)C1 (stereo not drawn) ?
Mac1 fbg inh: -10; CD11b adhes enh: -4

How did Cc1ccc(C(C(=O)NC(C)(C)C)N(Cc2ccco2)C(=O)CCC(=O)Nc2nccs2)cc1 (stereo not drawn) do in these assays?
FAK blocker: 0

Results for O=C(COC(=O)c1n[nH]c2ccccc12)NC(=O)NC1CCCCC1 ?
FAK blocker: 1; Mac1 fbg inh: -2; PTK2B oligo ant: -2.2; CD11b adhes enh: -2

How did O=C(Cc1ccccc1[N+](=O)[O-])NCCSCc1c(F)cccc1Cl do in these assays?
FAK blocker: 3; PTK2B oligo ant: -0.35

How did O=C(COC(=O)COc1ccccc1[N+](=O)[O-])Nc1ccc(S(=O)(=O)N2CCCCC2)cc1 do in these assays?
FAK blocker: -2; Mac1 fbg inh: 50*; PTK2B oligo ant: 0.83; CD11b adhes enh: -2

How did CCOC(=O)c1sc(C)c2c1NC(C)(c1ccccc1)NC2=O (stereo not drawn) do in these assays?
FAK blocker: 3; Mac1 fbg inh: 3; PTK2B oligo ant: -0.32; CD11b adhes enh: -3

How did COc1ccc(OC)c(C2=Nn3c(nnc3-c3cc(OC)c(OC)c(OC)c3)SC2)c1 do in these assays?
FAK blocker: 0; Mac1 fbg inh: 2; PTK2B oligo ant: -3.1*; CD11b adhes enh: 0

Results for C=CCc1ccc(OCCOc2cccc3ccc(C)nc23)c(OC)c1 ?
FAK blocker: 1; PTK2B oligo ant: -1.3

What do the screens show for `CC(C)COC(=O)c1cc(=O)[nH]c2ccccc12`?
FAK blocker: 5; Mac1 fbg inh: -10; PTK2B oligo ant: -0.94; CD11b adhes enh: 1

How did CC(=O)c1sc(NC(=O)C2(F)C(F)(F)C(F)(F)C(F)(F)C(F)(F)C2(F)F)nc1C do in these assays?
Mac1 fbg inh: 102*; PTK2B oligo ant: -2.4; CD11b adhes enh: -10

Results for CCSCCc1nnc(NC(=O)Nc2cccc(C(F)(F)F)c2)s1 ?
Mac1 fbg inh: 102; CD11b adhes enh: -6

What do the screens show for `Cc1ccc(Cl)cc1NC(=O)CC(O)(C(F)(F)F)C(F)(F)F`?
FAK blocker: 0; Mac1 fbg inh: 98*; PTK2B oligo ant: -0.47; CD11b adhes enh: -10

How did CN(C)S(=O)(=O)N1CCN(C(=O)c2cccs2)CC1 do in these assays?
FAK blocker: -1; Mac1 fbg inh: 0; PTK2B oligo ant: -0.2; CD11b adhes enh: -3

Results for COC(=O)c1c(NC(=S)Nc2ccc(F)cc2[N+](=O)[O-])sc2c1CCCCC2 ?
Mac1 fbg inh: 86*; CD11b adhes enh: -5

Results for CC(O)C(NS(=O)(=O)c1ccc(Cl)cc1)C(=O)OCC(=O)N1CCN(c2ccccc2)CC1 (stereo not drawn) ?
Mac1 fbg inh: 5; CD11b adhes enh: -4

What do the screens show for `Cc1nn(-c2ccccc2)c(C)c1C(=O)OCC(=O)NC12CC3CC(CC(C3)C1)C2`?
FAK blocker: 6; PTK2B oligo ant: -3.1*

Results for CCCCN(Cc1ccccc1)S(=O)(=O)c1cc(Br)cc2c1N(C(C)=O)C(C)C2 (stereo not drawn) ?
FAK blocker: -1; Mac1 fbg inh: 47; PTK2B oligo ant: -2.4; CD11b adhes enh: -2

Results for Cc1ccccc1Nc1nc(N)nc(CSc2nc3ccccc3c(=O)n2C)n1 ?
FAK blocker: 1; Mac1 fbg inh: 10; PTK2B oligo ant: -3.1*; CD11b adhes enh: -1

Results for COc1ccc(-c2ccc(SCC(=O)N3c4ccccc4CC3C)nn2)cc1OC (stereo not drawn) ?
FAK blocker: 1; Mac1 fbg inh: -3; PTK2B oligo ant: -3.2*; CD11b adhes enh: -1

What do the screens show for `O=[N+]([O-])c1ccc(N2CCN(S(=O)(=O)c3ccccc3)CC2)cc1NCc1cccnc1`?
FAK blocker: 11; Mac1 fbg inh: 4; PTK2B oligo ant: -3.7*; CD11b adhes enh: 0

How did CC(C)CNC(=O)c1ccccc1SCC(=O)NC12CC3CC(CC(C3)C1)C2 do in these assays?
Mac1 fbg inh: 2; CD11b adhes enh: 1

How did CCCCn1nc(NC(=O)c2cccs2)c2cc3cc(OC)ccc3nc21 do in these assays?
FAK blocker: 9; Mac1 fbg inh: 4; PTK2B oligo ant: -3*; CD11b adhes enh: 2

How did Cc1cccc2cc(C#N)c(SCC(=O)N3CC(=O)Nc4ccccc43)nc12 do in these assays?
FAK blocker: -22; PTK2B oligo ant: -3.1*

What do the screens show for `CCCC(=O)Nc1nc2nc(-c3ccccc3)cc(-c3ccccc3)n2n1`?
FAK blocker: 2; PTK2B oligo ant: -2.4

Results for Cc1cccc2cc3c(N)c(C(=O)Nc4ccc(N5CCOCC5)cc4)sc3nc12 ?
FAK blocker: -2; PTK2B oligo ant: -3.4*

What do the screens show for `Cc1cc(N2CCN(C(c3ccccc3)c3ccccc3)CC2)n2ncnc2n1`?
FAK blocker: 3; Mac1 fbg inh: 0; PTK2B oligo ant: -0.87; CD11b adhes enh: 2

Results for Cc1cc(C(=O)CSc2nnc(-c3ccccc3)n2-c2ccccc2)c(C)n1-c1ncn[nH]1 ?
FAK blocker: 14; Mac1 fbg inh: 27; PTK2B oligo ant: -3.2*; CD11b adhes enh: 0

Results for CCCCCCc1cc2cc(-c3nnc(-c4ccccc4OC)o3)c(=O)oc2cc1O ?
FAK blocker: 2; Mac1 fbg inh: 87; PTK2B oligo ant: -3.1*; CD11b adhes enh: 2

How did Cc1sccc1C1C(C#N)=C(N)SC(N)=C1C#N do in these assays?
FAK blocker: 2; Mac1 fbg inh: 0; CD11b adhes enh: -2

What do the screens show for `O=C(O)C1CCCN1c1ncnc2ccccc12` (stereo not drawn)?
FAK blocker: -2; Mac1 fbg inh: -3; PTK2B oligo ant: 0.45; CD11b adhes enh: 0

Results for Cc1cc(NCCCn2ccnc2)n2ncc(-c3ccccc3)c2n1 ?
FAK blocker: 1; Mac1 fbg inh: 50*; PTK2B oligo ant: -0.1; CD11b adhes enh: -3

Results for c1ccc(OCCn2cnc3ccccc32)cc1 ?
FAK blocker: 0; Mac1 fbg inh: -40; PTK2B oligo ant: 0.71; CD11b adhes enh: 1

Results for COC(=O)C(C)Sc1snnc1-c1ccccc1 (stereo not drawn) ?
FAK blocker: 0; Mac1 fbg inh: -1; PTK2B oligo ant: 0.17; CD11b adhes enh: -3

How did COc1ccccc1Oc1nc(-c2ccccc2)cc(C)c1S(C)(=O)=O do in these assays?
FAK blocker: 2; Mac1 fbg inh: 2; PTK2B oligo ant: -3.5*; CD11b adhes enh: 11

What do the screens show for `O=C(Nc1ccc2c(c1)N(Cc1ccccc1)C(=O)c1ccccc1S2)NC1CC1`?
FAK blocker: 2; Mac1 fbg inh: 18; PTK2B oligo ant: -3.1*; CD11b adhes enh: 8

Results for CCN(C(=O)[C@@H]1CCCN1C(=O)c1cccs1)c1nc2cc(Cl)ccc2s1 ?
Mac1 fbg inh: -3; CD11b adhes enh: 31

Results for Brc1ccccc1OCCCn1cnc2ccccc21 ?
FAK blocker: 4; Mac1 fbg inh: -16; PTK2B oligo ant: -3.9*; CD11b adhes enh: 0

Results for COc1ccc(Br)cc1CN(C)CC(=O)Nc1c(Cl)cccc1Cl ?
Mac1 fbg inh: 24; CD11b adhes enh: 1
